# Source: PubChem
# Cruzain Triton = blocks cruzain activity in presence of Triton detergent; hit rate 0.43% among 200,000; AID 1478; P25779; purified cruzain, Z-FR-AMC fluorescence, 0.01% Triton; Potency, µM, for inactives: max response, negative = inhibition, most hits filed as inhibitors;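 note: plate controls were neutral wells for no effect and buffer without enzyme for full effect; nearly all actives have a fitted effect of over 40% in size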
# Target sequence (P25779 123-467 limits assumed): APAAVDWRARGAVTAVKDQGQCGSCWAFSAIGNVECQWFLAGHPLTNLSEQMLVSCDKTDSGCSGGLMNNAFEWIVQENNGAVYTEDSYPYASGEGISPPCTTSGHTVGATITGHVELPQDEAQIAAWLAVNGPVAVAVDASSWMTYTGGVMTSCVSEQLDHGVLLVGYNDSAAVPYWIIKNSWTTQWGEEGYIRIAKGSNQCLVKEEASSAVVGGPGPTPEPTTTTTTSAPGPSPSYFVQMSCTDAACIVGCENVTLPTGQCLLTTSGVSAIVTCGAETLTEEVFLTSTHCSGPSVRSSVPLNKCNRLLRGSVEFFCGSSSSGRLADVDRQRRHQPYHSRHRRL
#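 15 min RT preincubation of 1.5 nM cruzain with compound, then 2 uM Z-FR-AMC added; kinetic AMC fluorescence, 60 s delta. Triton X-100 0.01%, pH 5.5.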
# Giardia FBPA inh = blocks Giardia fructose-bisphosphate aldolase activity; A8B2U2; purified Giardia FBPA; Potency, µM (series often up to 59.6 µM), for the others: at the top dose activity, negative = inhibition, actives largely listed as inhibitors; hit rate 0.71% among 290,000; AID 2451; note: nearly all actives have a fitted effect of over 55% in size
# Target sequence (A8B2U2 whole entry, looked up): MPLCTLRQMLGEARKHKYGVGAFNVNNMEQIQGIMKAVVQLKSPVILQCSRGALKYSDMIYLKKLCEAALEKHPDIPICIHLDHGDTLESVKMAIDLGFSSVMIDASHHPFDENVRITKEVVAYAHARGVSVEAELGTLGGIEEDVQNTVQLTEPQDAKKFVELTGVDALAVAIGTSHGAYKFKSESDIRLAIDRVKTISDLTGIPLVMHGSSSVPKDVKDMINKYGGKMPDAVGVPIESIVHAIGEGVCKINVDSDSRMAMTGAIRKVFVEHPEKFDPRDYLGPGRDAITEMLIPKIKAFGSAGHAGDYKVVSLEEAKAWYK
#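 40 nM FBPA preincubated 10 min at RT with compound (up to 57.5 uM final), then substrate plus GAPDH/TPI/NAD/arsenate coupling and diaphorase/resazurin added. Fluorescence read after 20 min at RT, 525/598 nm.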
# Cruzain noTriton = cruzain (T. cruzi) inhibition without detergent. P25779. purified cruzain, Z-FR-AMC fluorescence, no detergent. Potency, µM, for the others: max response, negative = inhibition, actives largely listed as inhibitors. hit rate 2.3% among 200,000. AID 1476;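 note: plate controls were enzyme without inhibitor for no effect and buffer without enzyme for full effect; nearly all actives have a fitted effect of over 40% in size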
#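 Purified cruzain at 1.5 nM, pre-incubated 15 min with compound at room temperature in 100 mM sodium acetate pH 5.5, 5 mM DTT, 0.00005% Triton X-100. Reaction started with 2 uM Z-FR-AMC; AMC fluorescence increase over 60 s gives rate.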
# Numbers without * were called inactive; ? = inconclusive; . = not tested or not shown; [ ] = remark or other dose. The entries come from a sample that favours hits as a whole. Calls come from the whole dose curve; as a rule, active = well fitted curve in the direction sought with a large enough effect; inconclusive = small, poorly fitted or top-dose-only effect, or another doubt; inactive = no such curve, though single readings can be large; an effect the other way counts as inactive or inconclusive. Unless noted, % is set by controls: 0 for no effect and ±100 for the full control effect; potency is the fitted concentration of half-maximal effect.
SMILES,Cruzain Triton,Giardia FBPA inh,Cruzain noTriton
CCN(C(=O)CN(C)S(=O)(=O)c1ccc2c(c1)c(=O)n(C)c(=O)n2C)c1ccc(OC)cc1,-1%,.,9%
O=C(CSc1nnc(-c2ccc(F)cc2)c2ccccc12)Nc1ccccc1,-5%,3%,32µM*
Cc1cc(NC(=O)C2CCN(S(=O)(=O)c3cccc4nsnc34)CC2)ccc1Br,-2%,.,-18%
CCCNC(=O)c1ccccc1NC(=O)c1nsc2ccccc12,1%,.,8%
COc1ccc(-c2nnc3n2N=C(c2c(OC)cccc2OC)CS3)c(OC)c1,.,12%,.
Cc1ccc(N=Cc2c(O)n(-c3ccc4c(c3)OCO4)c(=O)c3ccccc23)cc1,-3%,2%,3.2µM*
COc1ccc(C(=O)NC2c3ccccc3-c3ccccc32)cc1,2%,6%,20µM*
CCCCc1ccc(NC(=O)COc2cccc3c(=O)n(C)ccc23)cc1,-2%,.,20µM*
Cn1c(C(=O)NCCN2CCc3ccccc3C2)cc2c(=O)n(C)c3ccccc3c21,25µM*,?,?
COc1cc(Cl)c(C)cc1NC(c1ccccc1)c1nnc(-c2ccccc2Cl)o1 (stereo not drawn),-1%,.,16µM*
CC(=O)c1cccc(NC(=O)c2ccc(-c3ccccc3[N+](=O)[O-])o2)c1,-10%,10µM*,-6%
Cc1ccc(C(=O)N/C(=C\c2ccc([N+](=O)[O-])cc2)C(=O)NCCc2ccccc2)cc1,0%,2%,?
CCC(=O)Nc1ccc(NC(=O)CSc2nc3cc4c(cc3cc2C)CCC4)cc1,6%,3%,25µM*
Cc1nnc(N/N=C/c2ccc([N+](=O)[O-])cc2)n1N,.,16µM*,.
CCc1cnc2c(c1SCc1c(F)cccc1Cl)c(=O)n(C)c(=O)n2C,0%,.,-6%
CN(C)c1nc(SCC#N)nc(N2CCOCC2)n1,4%,1%,-7%
Cc1c2cnn(CC(=O)NCCc3ccccc3)c(=O)c2c(C)n1Cc1ccccc1,-1%,.,-14%
Cc1ccc(/C=C2/NC(=O)N(Cc3ccccc3F)C2=O)s1,.,5%,.
O=C(NC(=S)NNS(=O)(=O)c1ccccc1)c1ccc([N+](=O)[O-])cc1,?,?,10µM*
Cc1cccc(OCC(=O)Nc2ccc3c(c2)nc(CN2CCCCC2)n3C)c1,-8%,-12%,-13%
COc1cc(OC)c(NC(=O)CSc2nccn2C)cc1Cl,-1%,.,-11%
COc1cccc(-c2ccc3ncnc(Nc4ccccc4)c3c2)c1,-2%,2%,23%
Fc1ccccc1Nc1nc2c(s1)CCc1ccccc1-2,-5%,20µM*,-4%
CC(C)C(NC(=O)OCc1ccccc1)C(=O)NC(Cc1ccc(O)cc1)C(=O)O (stereo not drawn),.,-4%,.
COc1ccccc1-c1nnc(Nc2nc3c(OC)cccc3s2)o1,?,?,32µM*
SMILES,Cruzain Triton,Giardia FBPA inh,Cruzain noTriton
COC(=O)N/N=C/c1ccc(-c2cc(Cl)cc(Cl)c2)o1,-8%,1%,-12%
COc1ccc(/C=C2\SC(=O)N(CCn3cnnn3)C2=O)cc1,.,1%,.
O[C@H](C[C@@H]1CCCCN1)c1ccc2c(c1)oc1ccccc12,2%,.,10%
CCCOc1ccc(-c2nc(C#N)c(N3CCc4ccccc4C3)o2)cc1,25µM*,-6%,-92%
Cc1ccc(/C=C(\NC(=O)c2ccccc2)C(=O)OCc2ccccc2)cc1,7.9µM*,14%,?
CCOC(=O)c1c(-c2ccccc2)oc2ccc(OCc3cccc(Br)c3)cc12,-6%,.,10µM*
COc1cc(CN2CCCC(C(=O)c3ccc4c5c(cccc35)CC4)C2)cc(OC)c1O (stereo not drawn),.,7.9µM*,.
Cc1cc2cc(CN(Cc3cccs3)C(c3nnnn3C(C)(C)C)C(C)C)c3nnnn3c2cc1C (stereo not drawn),-2%,6%,7.9µM*
O=C(N/N=C/c1ccc(N2CCOCC2)s1)c1ccccc1Cl,.,-7%,.
O=C(Nc1ccc(Cl)cc1)c1ccc2c(c1)N(Cc1ccccc1)C(=O)c1ccccc1S2(=O)=O,-7%,.,?
Cn1ccnc1Sc1ccccc1[N+](=O)[O-],.,-8%,.
FC(F)(F)c1ccc(Cl)c(N/N=C/c2ccc(N3CCOCC3)s2)c1,-10%,-7%,10µM*
COc1ccc(CNC(=O)c2ccc(N3CCCC3)c(NC(=O)NCc3ccc(F)cc3)c2)cc1,-5%,.,3%
COCCn1c(=O)c(-c2ccc(OC)cc2)nc2cnc(OCc3ccccc3)nc21,-3%,7%,0%
O=C(NNS(=O)(=O)c1ccccc1)c1ccc([N+](=O)[O-])cc1,.,-24%,.
CC(=O)C1(C)CC2=C(CCCC2(C)C)CC1C (stereo not drawn),-3%,.,-1%
CCOC(=O)CCN1C(=O)[C@H]2[C@H]3[C@H](O)[C@H](O)C/C(=N/OCc4ccccc4)[C@H]3CC[C@@H]2C1=O,.,1%[12.9 µM],.
O=C(N[C@H]1CCCc2ccccc21)O[C@@H]1C(=O)c2cc(Br)ccc2O[C@H]1c1ccc2c(c1)OCO2,3%,1%,-12%
CC(=O)OCC(NC(=O)C1CCCN1C(=O)OC(C)(C)C)C1OC(n2cc(F)c(=O)[nH]c2=O)C(OC(C)=O)C1OC(C)=O (stereo not drawn),.,5%,.
Oc1ccc2ccccc2c1/C=N/Nc1ccccc1,-6%,?,-7%
Cc1ccc2c(=O)cc(C(=O)Nc3ccc(S(=O)(=O)N4CCCCCC4)cc3)oc2c1C,-2%,.,0%
Cc1cc(NC(=O)COC(=O)c2oc3c(Cl)cccc3c2C)no1,4%,5%,13µM*
Cc1ccc(S(=O)(=O)c2c(CO)c(-c3ccccc3)nn2C)cc1,.,3%,.
Cn1c(C(=O)NCCN2CCOCC2)cc2c(=O)n(C)c3ccccc3c21,?,-18%,?
CC1CN(C(=O)N2CCC(C(=O)N3CCN(c4ccccc4)CC3)CC2)c2cc(Cl)ccc2O1 (stereo not drawn),-8%,.,-6%
SMILES,Cruzain Triton,Giardia FBPA inh,Cruzain noTriton
Cc1cc(C)cc(NC(=O)c2cc(S(=O)(=O)N3CCCC3)ccc2F)c1,0%,.,2%
CCOC(=O)C1=C(CN(CC)Cc2ccccc2)NC(=O)NC1c1ccc(OC(C)C)cc1 (stereo not drawn),-8%,.,5%
O=C1C=CC(=O)C(C2=C3C(=O)N(CCc4ccccc4)CC(=O)N3CCC2)=C1,-3%,18µM*,10%
CC1(C)Cc2c(C#N)c(SCC(=O)c3ccccc3)nc(N3CCOCC3)c2CS1,2%,-11%,25µM*
O=C(Nc1cccc(Cl)c1)c1ccc2nc(CCc3ccccc3)oc2c1,-7%,.,6%
CC(=O)Nc1ccc(NC(=O)C(C)OC(=O)c2ccc(C)s2)cc1 (stereo not drawn),.,1%,.
NC(=O)c1ccc(NC(=O)C2CCN(S(=O)(=O)Cc3ccccc3)CC2)cc1,-4%,.,6%
Cc1ccc2c(nc3s/c(=C\c4ccc(-c5ccccc5C(=O)O)o4)c(=O)n32)c1C,.,-7%,.
Cc1ccc(-c2cn(-c3ccccc3F)c(=S)[nH]2)cc1,.,10%,.
CC12CCC=CC1C(c1ccc3ccccc3c1)N(Cc1ccccc1)C2=O (stereo not drawn),.,-4%,.
Cc1cc(N/N=C/c2c(O)ccc3ccccc23)nc(-c2ccccc2O)n1,0%,6%,16µM*
OC[C@@H]1O[C@@H](n2cnc3c(SCc4ccccc4)ncnc32)[C@@H](O)[C@H]1O,3%,.,1%
O=C(NC1CCCC1)c1ccc2c(c1)N(Cc1ccccc1Cl)C(=O)c1ccccc1S2,0%,.,?
